Hit rate of the full screen: of about 5,500 compounds, about 2,000 (36%) were called active. Inconclusive results (about 18%) are left out. No stated cut-off is given here; in the data, active means normalized growth mostly below about 0.91 (no sharp cut-off); inconclusive means no clear call, values can overlap the other calls; inactive means mostly above about 0.92. The list shows a part of the results.
Test: chemical genetic growth profiling, strain panel (AID 1159580);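 further: tested at 20 µM; growth read once vehicle control cultures reached saturation at 30 °C; 1 = growth at the plate median or of vehicle wells; lower values mean less growth of the strain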
Settings: S. cerevisiae deletion strains, growth OD
[1] = locus YAL013W, strain DEP1, hits give low values
[2] = locus YBR229C, strain ROT2, hits give low values
[3] = locus YCL061C, strain MRC1, hits give low values
[4] = locus YDL101C, strain DUN1, hits give low values
[5] = locus YDR150W, strain NUM1, hits give low values
[6] = locus YEL061C, strain CIN8, hits give low values
[7] = locus YGR078C, strain PAC10, hits give low values
[8] = locus YHR030C, strain SLT2, hits give low values
[9] = locus YHR087W, strain rtc3, hits give low values
[10] = locus YJR075W, strain HOC1, hits give low values
[11] = locus YKL190W, strain CNB1, hits give low values
[12] = locus YLR039C, strain RIC1, hits give low values
[13] = locus YLR058C, strain SHM2 (second series), hits give low values
[14] = locus YLR085C, strain ARP6, hits give low values
[15] = locus YLR262C, strain YPT6, hits give low values
[16] = locus YML094W, strain GIM5, hits give low values
[17] = locus YMR219W, strain ESC1, hits give low values
[18] = locus YMR263W, strain SAP30, hits give low values
[19] = locus YNL153C, strain GIM3, hits give low values
[20] = locus YNL298W, strain CLA4 (second series), hits give low values
[21] = locus YNL322C, strain KRE1, hits give low values
[22] = locus YNR030W, strain Alg12, hits give low values
[23] = locus YPL055C, strain LGE1, hits give low values
[24] = locus YPL241C, strain CIN2, hits give low values
[25] = locus YPR135W, strain CTF4, hits give low values

Measured: normalized growth

O=S(=O)(c1cc(Br)c(Br)s1)N1CCCCC1
inactive: [1] 1.01 | [2] 0.993 | [3] 0.967 | [4] 0.963 | locus YDL134C, strain PPH21, hits give low values 1.02 | [5] 1.01 | [6] 1.01 | [7] 1.01 | locus YGR229C, strain SMI1, hits give low values 0.984 | [8] 1.14 | [9] 1.03 | locus YJR043C, strain POL32, hits give low values 0.964 | [10] 1.01 | [11] 1.02 | [12] 0.942 | [13] 1.01 | [14] 1.02 | [15] 0.991 | [16] 1 | [17] 1 | [18] 1 | [19] 0.955 | [20] 1.02 | [21] 1.02 | [22] 1.03 | [23] 0.946 | [24] 1 | [25] 1.04

COc1ccc(OC)c(S(=O)(=O)NCc2c(F)cccc2Cl)c1
inactive: [1] 0.994 | [2] 1.01 | [3] 1.01 | [4] 1.02 | [5] 0.985 | [6] 1.04 | [7] 1.02 | [8] 1.02 | [9] 1 | [10] 1.01 | [11] 1.01 | [12] 0.928 | [13] 1.02 | [14] 1.02 | [15] 0.893 | [16] 0.992 | [17] 1.01 | [18] 1.01 | locus YMR307W, strain GAS1, hits give low values 1.09 | [19] 0.993 | [20] 1.02 | [21] 1.01 | [22] 1.02 | locus YOL006C, strain TOP1, hits give low values 0.98 | [23] 1.02 | [24] 1.01 | [25] 1.01

C[C@](N)(Cc1ccc(O)cc1)C(=O)O
inactive: locus YAL021C, strain ccr4, hits give low values 1 | locus YAL026C, strain drs2, hits give low values 0.999 | locus YAL030W, strain snc1, hits give low values 0.998 | locus YBL061C, strain skt5, hits give low values 0.993 | locus YBR009C, strain hhf1, hits give low values 0.993 | locus YBR023C, strain chs3, hits give low values 0.996 | locus YBR171W, strain sec66, hits give low values 0.998 | locus YBR231C, strain swc5, hits give low values 1 | locus YBR279W, strain paf1, hits give low values 1 | locus YCL011C, strain gbp2, hits give low values 1 | locus YCL016C, strain dcc1, hits give low values 0.986 | [3] 1 | locus YCL069W, strain vba3, hits give low values 0.997 | locus YCR088W, strain abp1, hits give low values 0.99 | locus YDL005C, strain med2, hits give low values 0.989 | locus YDL040C, strain nat1, hits give low values 0.991 | locus YDR001C, strain nth1, hits give low values 0.986 | locus YDR069C, strain doa4, hits give low values 1 | locus YDR137W, strain rgp1, hits give low values 0.991 | locus YDR159W, strain sac3, hits give low values 0.991 | locus YDR195W, strain ref2 0.971 | locus YDR297W, strain sur2, hits give low values 0.996 | locus YDR334W, strain swr1, hits give low values 0.997 | locus YDR335W, strain msn5, hits give low values 0.995 | locus YDR392W, strain spt3, hits give low values 0.923 | locus YEL003W, strain gim4, hits give low values 1 | locus YEL037C, strain rad23, hits give low values 0.999 | locus YEL061C, strain CIN8 (second series), hits give low values 0.992 | locus YER015W, strain faa2, hits give low values 1 | locus YER016W, strain bim1, hits give low values 0.993 | locus YER111C, strain swi4, hits give low values 1 | locus YER155C, strain BEM2 (second series), hits give low values 0.983 | locus YFR010W, strain ubp6, hits give low values 1 | locus YGL167C, strain pmr1, hits give low values 0.994 | locus YGL173C, strain kem1, hits give low values 1.01 | locus YGL227W, strain vid30, hits give low values 0.992 | locus YGL240W, strain doc1, hits give low values 1.01 | locus YGL253W, strain hxk2, hits give low values 0.999 | locus YHR013C, strain ard1, hits give low values 0.954 | locus YHR027C, strain rpn1, hits give low values 0.997 | [8] 1.03 | locus YHR079C, strain IRE1, hits give low values 1.04 | locus YHR142W, strain chs7, hits give low values 1.01 | locus YJL092W, strain hpr5, hits give low values 0.998 | locus YJL095W, strain BCK1 (second series), hits give low values 0.997 | locus YJL095W, strain BCK1, hits give low values 1.05 | locus YJL115W, strain asf1, hits give low values 0.99 | locus YJL129C, strain trk1, hits give low values 1.01 | locus YJL154C, strain vps35, hits give low values 1 | locus YJL164C, strain tpk1, hits give low values 0.999 | locus YJL166W, strain qcr8, hits give low values 1 | locus YJL187C, strain SWE1, hits give low values 0.999 | locus YJR066W, strain TOR1, hits give low values 1.01 | locus YKL160W, strain elf1, hits give low values 1.01 | locus YKR026C, strain gcn3, hits give low values 0.98 | locus YKR091W, strain srl3, hits give low values 0.992 | locus YLL001W, strain dnm1, hits give low values 1.01 | locus YLL026W, hits give low values 0.996 | locus YLL041C, strain sdh2, hits give low values 0.997 | locus YLR027C, strain aat2, hits give low values 1 | locus YLR113W, strain HOG1, hits give low values 1.01 | locus YLR221C, strain rsa3, hits give low values 0.997 | locus YLR258W, strain gsy2, hits give low values 0.993 | locus YLR262C, strain YPT6 (second series), hits give low values 1.01 | locus YLR320W, strain mms22, hits give low values 1.01 | locus YLR342W, strain FKS1, hits give low values 0.998 | locus YLR357W, strain rsc2, hits give low values 0.982 | locus YLR370C, strain arc18, hits give low values 1 | locus YLR384C, strain iki3, hits give low values 0.994 | locus YML120C, strain ndi1, hits give low values 1.03 | locus YMR058W, strain fet3, hits give low values 1 | locus YMR125W, strain sto1, hits give low values 0.995 | locus YMR129W, hits give low values 0.986 | locus YMR205C, strain PFK2, hits give low values 0.984 | locus YMR231W, strain pep5, hits give low values 0.999 | locus YNL071W, strain lat1, hits give low values 1.01 | locus YNL183C, strain NPR1, hits give low values 1.02 | locus YNL209W, strain ssb2, hits give low values 1.01 | locus YNL248C, strain rpa49, hits give low values 1.02 | locus YNL322C, strain KRE1 (second series), hits give low values 0.986 | locus YNR049C, strain mso1, hits give low values 0.989 | locus YOR001W, strain rrp6, hits give low values 1 | locus YOR070C, strain gyp1, hits give low values 0.988 | locus YOR080W, strain dia2, hits give low values 0.99 | locus YOR083W, strain WHI5, hits give low values 1.01 | locus YOR106W, strain vam3, hits give low values 1 | locus YOR231W, strain MKK1, hits give low values 1.05 | locus YOR265W, strain rbl2, hits give low values 0.999 | locus YOR270C, strain vph1, hits give low values 1.01 | locus YOR290C, strain snf2, hits give low values 0.926 | locus YPL051W, strain arl3, hits give low values 1.01 | locus YPL078C, strain atp4, hits give low values 1.01 | locus YPL106C, strain sse1, hits give low values 0.993 | locus YPL240C, strain hsp82, hits give low values 1.01 | locus YPL256C, strain CLN2, hits give low values 1.05

From PubChem BioAssay AID1159580 (chemical genetic matrix, 2015)
